Test results from PubChem BioAssay (NCI).
The panel holds about 83,000 compounds, 20% with a hit somewhere; the sample as a whole holds those more often.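 Treatment: one concentration, 48 hours, 96-well format. Scoring: percent growth, with anything below 10 considered active.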 Unmarked numbers belong to inactive results. The source made the active and inactive calls.

Legend:
Assay in all cases: NCI-60 one-dose screen, 48 h (100 = growth as untreated, 0 = no growth, -100 = all killed)
Settings in all cases: 10 µM unless noted
NCI-H23 lung = system: NCI-H23 lung
NCI-H322M lung = system: NCI-H322M lung
HOP-62 NSCLC = system: HOP-62 NSCLC
NCI-H460 lung = system: NCI-H460 lung
HOP-92 NSCLC = system: HOP-92 NSCLC
NCI-H522 lung = system: NCI-H522 lung
A549/ATCC NSCLC = system: A549/ATCC NSCLC
786-0 renal = system: 786-0 renal
COLO 205 colon = system: COLO 205 colon
DU-145 prostate = system: DU-145 prostate
K-562 leukemia = system: K-562 leukemia
MALME-3M melanoma = system: MALME-3M melanoma
MDA-MB-231 breast = system: MDA-MB-231 breast
RXF 393 renal = system: RXF 393 renal
SF-268 CNS = system: SF-268 CNS
SF-295 CNS = system: SF-295 CNS
SF-539 CNS = system: SF-539 CNS
UACC-257 melanoma = system: UACC-257 melanoma
M14 melanoma = system: M14 melanoma
HCT-15 colon = system: HCT-15 colon

SMILES | growth (NCI-H23 lung) [%] | growth (NCI-H322M lung) | growth (HOP-62 NSCLC) | growth (NCI-H460 lung) | growth (HOP-92 NSCLC) | growth (NCI-H522 lung) | growth (A549/ATCC NSCLC) | growth (786-0 renal) | growth (COLO 205 colon) | growth (DU-145 prostate) | growth (K-562 leukemia) | growth (MALME-3M melanoma) | growth (MDA-MB-231 breast) | growth (RXF 393 renal) | growth (SF-268 CNS) | growth (SF-295 CNS) | growth (SF-539 CNS) | growth (UACC-257 melanoma) | growth (M14 melanoma) | growth (HCT-15 colon)
CC[C@@H](C)[C@H](NC(=O)Cn1cc(CNC(=O)[C@@H](NC(=O)OCc2ccccc2)C(C)C)nn1)C(=O)O | 101 | 108% | 114% | 110% | 102% | 101% | 101% | 106% | 124% | 114% | 104% | 105% | 99.4% | 104% | 114% | 94.1% | 105% | 101% | 107% | 111%
O=C(Nc1ccc(C23CC4CC(CC(c5ccccc5)(C4)C2)C3)cc1)c1cccs1 | 71.4 | 92.5% | 119% | 69.9% | 86.5% | 59.9% | 72.9% | 78.7% | 91.4% | 84.7% | 26.5% | 84.5% | 87.5% | 77.5% | 103% | 105% | 92% | 75.4% | 71.1% | 60.2%
FC(F)(F)c1cccc(Nc2nc3ccccc3nc2Nc2cccc(C(F)(F)F)c2)c1 | 39.7 | -28% (active) | 2.35% (active) | -59.4% (active) | 6.66% (active) | -57.1% (active) | 3.08% (active) | -75.3% (active) | -87.2% (active) | -1.33% (active) | -19.6% (active) | -81.6% (active) | -56.3% (active) | -89.6% (active) | -9.63% (active) | -78.9% (active) | -78.7% (active) | -75.1% (active) | -69.9% (active) | 2.32% (active)
COc1ccc(CCN2C(=O)CCSC2=S)cc1OC | 103 | 101% | 97.5% | 102% | 87% | 48.3% | 97.6% | 44.2% | 114% | 67.6% | 80.9% | 101% | 106% | 90.7% | 97.1% | 98.7% | 89.7% | 96.6% | 105% | 86.2%
CC1=C(C(=O)OCC2CCN(C(=O)OC(C)(C)C)CC2)[C@H](c2cccc(Br)c2)C2=C(CC(C)(C)CC2=O)N1 | 48.4 | 57.2% | 55.7% | 8.59% (active) | 61.7% | 19.8% | 17.3% | 44.1% | 27.4% | 38.3% | 15.8% | 26.1% | 46% | 66.3% | 33.1% | 39.9% | 41.2% | 29.1% | 29.8% | 21%
COc1ccc(-c2cc(=O)c3c(OC)c4ccoc4c(/C=C/C=O)c3o2)cc1 | 40.5 | 51.2% | 15.5% | 64.8% | 72.4% | 88.3% | 90.7% | 82.8% | 99% | 24.8% | 12.2% | 24.8% | 53.6% | 48.5% | 36.2% | 31.7% | 14.8% | 108% | 28.4% | -54.1% (active)
COc1cc(C(C)n2cc(-c3ccccc3)nn2)ccc1OC1CCCCC1 (stereo not given) | 47.7 | 78.1% | 69.4% | 70.5% | 69.9% | 50.3% | 61.6% | 78.1% | 97.9% | 84.3% | 25.9% | 87.7% | 77.9% | 98% | 78.2% | 41.2% | 65% | 52.1% | 79.1% | 61.2%
COc1ccc(C(=O)C2CC2c2ccc(Cl)cc2)cc1 (stereo not given) | 95.1 | 82.7% | 115% | 94.2% | 92.7% | 68.2% | 82.8% | 89% | 106% | 97.5% | 76.1% | 94.8% | 86.4% | 95.5% | 78.8% | 141% | 98.6% | 94.2% | 92% | 97.9%
